Measurements reported in PubChem BioAssay.
Several values for one entry are separate records, joined by “and”; a condition that tells them apart may be missing. Equal entries are not always repeated. Inconclusive results are not listed. For part of these data: Results with a measured potency or affinity are listed apart. Activity calls are given as the source filed them. Unless noted, the rule behind the calls is not given here.

Tests used:
[1] = polyglutamine-triggered caspase-3 activation inhibitors, cell-based (AID 1583); conditions: polyglutamine-induced caspase-3 activation, cell assay; stronger effect = higher value;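 tested at 10 µM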
[2] = suppressors of polyQ aggregation in yeast, 75Q-TubU reporter (AID 1593); conditions: Yeast 75Q polyglutamine aggregation reporter
[3] = rescue of polyQ-huntingtin neuronal dysfunction in worms, whole organism, C. elegans mechanosensory neurons, N-terminal huntingtin (AID 1599); conditions: touch response, stronger effect = higher value
[4] = inhibitors of mitochondrial cytochrome c release, biochemical, purified mitochondria (AID 1603); conditions: stronger effect = lower value;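 note: mouse liver mitochondria challenged with calcium chloride; signal normalized to the plate average as 100%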
[5] = inhibitors of polyQ protein aggregation (AID 1604); conditions: polyglutamine-induced protein aggregation inhibition assay; stronger effect = higher value; tested at 2.5 µM
[6] = enhancers of glutamate uptake in motor neurons, MN-1 cell line (AID 1612); conditions: MN-1 motor neuron cells, stronger effect = higher value;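 note: tested at 1 µM final; 0% = mean of DMSO vehicle wells on each plate; positive means more glutamate uptake than control and negative means less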
[7] = suppressors of polyglutamine aggregation in yeast, 75Q-TubH (AID 1616); conditions: S. cerevisiae 75Q-TubH polyglutamine aggregation suppression; stronger effect = higher value
[8] = circadian clock period modulators, cell-based, LOPAC library, luminescence reporter (AID 2774); conditions: circadian reporter cells, at 7 µM, actives lie on both sides;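 note: values are relative to mean of DMSO wells on each plate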
[9] = hESC survival regulators, cell-based (AID 493140); conditions: human embryonic stem cell survival screen; stronger effect = higher value;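 note: cells exposed to compounds for four days before counting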
[10] = molecular target: ATP-dependent translocase ABCB1 (Homo sapiens) (UniProt P08183); experiment: MDR1 (ABCB1) efflux transporter inhibition, cell-based (AID 377; in the data active = fluorescence slope change above about 50%); conditions: MDR1-expressing cells, fluorescent substrate accumulation slope; stronger effect = higher value; concentration not given here
ATP-dependent translocase ABCB1 (Homo sapiens), sequence (P08183 whole entry, looked up): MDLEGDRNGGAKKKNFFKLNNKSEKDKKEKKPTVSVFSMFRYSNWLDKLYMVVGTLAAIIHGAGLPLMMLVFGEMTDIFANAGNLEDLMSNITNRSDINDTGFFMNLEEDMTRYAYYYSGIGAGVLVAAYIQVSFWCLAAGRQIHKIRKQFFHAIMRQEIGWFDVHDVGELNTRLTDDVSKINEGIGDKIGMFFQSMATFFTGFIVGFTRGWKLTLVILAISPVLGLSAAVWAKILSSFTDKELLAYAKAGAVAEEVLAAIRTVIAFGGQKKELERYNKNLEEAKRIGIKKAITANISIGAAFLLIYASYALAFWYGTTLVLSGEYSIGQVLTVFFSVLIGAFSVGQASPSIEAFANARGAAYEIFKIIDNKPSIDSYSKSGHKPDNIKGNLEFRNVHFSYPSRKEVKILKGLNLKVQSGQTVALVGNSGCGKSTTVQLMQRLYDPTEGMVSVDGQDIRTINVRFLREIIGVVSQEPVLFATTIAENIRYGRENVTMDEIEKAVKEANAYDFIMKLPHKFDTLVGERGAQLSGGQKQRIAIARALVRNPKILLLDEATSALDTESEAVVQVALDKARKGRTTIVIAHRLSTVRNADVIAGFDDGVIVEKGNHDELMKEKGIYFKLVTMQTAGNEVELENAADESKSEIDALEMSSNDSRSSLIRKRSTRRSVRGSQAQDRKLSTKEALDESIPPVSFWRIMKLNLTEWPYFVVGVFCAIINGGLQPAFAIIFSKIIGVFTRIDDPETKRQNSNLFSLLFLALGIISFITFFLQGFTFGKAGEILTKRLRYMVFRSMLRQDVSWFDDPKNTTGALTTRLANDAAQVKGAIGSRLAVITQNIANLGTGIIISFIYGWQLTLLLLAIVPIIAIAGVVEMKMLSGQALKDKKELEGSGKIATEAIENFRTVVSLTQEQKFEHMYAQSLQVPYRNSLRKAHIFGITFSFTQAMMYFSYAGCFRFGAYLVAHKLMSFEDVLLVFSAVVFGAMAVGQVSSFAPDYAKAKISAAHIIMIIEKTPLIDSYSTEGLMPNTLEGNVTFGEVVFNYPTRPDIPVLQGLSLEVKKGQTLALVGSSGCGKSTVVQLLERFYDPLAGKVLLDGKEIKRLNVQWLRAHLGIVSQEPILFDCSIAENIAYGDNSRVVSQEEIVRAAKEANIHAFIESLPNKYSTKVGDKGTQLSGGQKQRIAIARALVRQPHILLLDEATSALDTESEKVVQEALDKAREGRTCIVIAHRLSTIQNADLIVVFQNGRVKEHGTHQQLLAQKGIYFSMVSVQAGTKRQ

[11] = HepG2 cytotoxicity, primary screen, cytotoxicity control for P. falciparum antimalarial project, cell-based, ATP luminescence (AID 2303;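 active = inhibition above 50%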;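 note: 0% = DMSO wells and 100% = digitonin-killed cells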); conditions: HepG2 viability, 24-48 h, at 10 µM, stronger effect = higher value
[12] = molecular target: L-lactate dehydrogenase (Plasmodium falciparum (isolate CDC / Honduras)) (UniProt Q27743); experiment: PfLDH activity inhibition – cell lysate, 3D7 strain, counter-screen for P. falciparum growth inhibition project (AID 2304);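 note: 0% = vehicle and 100% = reference inhibitor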; conditions: P. falciparum 3D7 crude extract, LDH APAD/NBT absorbance; at 2 µM; stronger effect = higher value
L-lactate dehydrogenase (Plasmodium falciparum (isolate CDC / Honduras)), sequence (Q27743 whole entry, looked up): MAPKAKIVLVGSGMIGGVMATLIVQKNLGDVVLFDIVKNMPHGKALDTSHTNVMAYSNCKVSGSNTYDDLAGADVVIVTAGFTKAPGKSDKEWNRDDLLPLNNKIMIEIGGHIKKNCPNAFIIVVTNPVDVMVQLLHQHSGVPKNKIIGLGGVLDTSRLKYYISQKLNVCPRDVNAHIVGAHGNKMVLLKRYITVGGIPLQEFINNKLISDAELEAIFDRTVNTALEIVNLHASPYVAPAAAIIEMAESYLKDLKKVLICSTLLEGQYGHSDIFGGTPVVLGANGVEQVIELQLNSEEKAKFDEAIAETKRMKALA

[13] = inhibition of 3D7 malaria parasite growth – strain 3D7 (AID 2306);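 note: 0% = DMSO wells and 100% = chloroquine plus artemisinin control wells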; conditions: P. falciparum 3D7 erythrocytic growth, LDH absorbance, 72 h; at 2 µM; stronger effect = higher value
[14] = antimalarial activity against Dd2 strain (AID 2302;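 active = growth inhibition above 50% at the single 2 µM test dose, taken to imply half-maximal potency below 2 µM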;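 note: 0% = DMSO untreated growth and 100% = chloroquine plus artemisinin killed control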); conditions: P. falciparum Dd2 in RBCs, LDH growth readout, 72 h; at 2 µM; stronger effect = higher value

NC(CO)C(=O)NNCc1ccc(O)c(O)c1O (centres undefined)
inhibition [1]: 5.62%
score [2]: 1.68
rescue above control [3]: 7.52
cytochrome c release ratio [4]: 0.53
inhibition of aggregation [5]: 89.7%
glutamate uptake change [6]: 11.3%
aggregation suppression score [7]: 1.23
period change [8]: 0.075 h (inactive)
survival [9]: 2.42 (inactive)

C/C=C(/C(=C/C)c1ccc(O)cc1)c1ccc(O)cc1
fluorescence slope change [10]: 10.7% (inactive)
inhibition [1]: 31.3%
score [2]: 0.33
rescue above control [3]: -4.61
cytochrome c release ratio [4]: 4.08
inhibition of aggregation [5]: 63.2%
glutamate uptake change [6]: -21.7%
aggregation suppression score [7]: 0.184
survival [9]: 5.92 (inactive)

COC(=O)[C@H]1[C@H]2C[C@@H]3c4[nH]c5cc(OC)ccc5c4CCN3C[C@H]2C[C@@H](OC(=O)c2cc(OC)c(OC)c(OC)c2)[C@@H]1OC
fluorescence slope change [10]: 51.8% (active)
inhibition [1]: -42.7%
score [2]: 1.16
rescue above control [3]: -12.7
cytochrome c release ratio [4]: 1.46
inhibition of aggregation [5]: 63.2%
glutamate uptake change [6]: 4.63%
aggregation suppression score [7]: 1.07
period change [8]: 0.165 h (inactive)
survival [9]: 6.17 (inactive)

Oc1c(I)cc(I)c2cccnc12
inhibition [1]: 17.6%
score [2]: -0.2
rescue above control [3]: -12.4
cytochrome c release ratio [4]: 1.04
inhibition of aggregation [5]: 24.2%
glutamate uptake change [6]: 78.2%
aggregation suppression score [7]: 0.108

CCCCOc1ccc(C(=O)CCN2CCCCC2)cc1
inhibition [1]: -5.19%
score [2]: 1.14
rescue above control [3]: 14.1
cytochrome c release ratio [4]: 0.48
inhibition of aggregation [5]: 80.3%
glutamate uptake change [6]: 1.68%
aggregation suppression score [7]: 1.27
survival [9]: 4.92 (inactive)

Nc1ccc(N=Nc2ccccc2)c(N)n1
inhibition [1]: 8.8%
score [2]: 1.35
rescue above control [3]: -1.41
cytochrome c release ratio [4]: 0.66
inhibition of aggregation [5]: 65.5%
glutamate uptake change [6]: -9.75%
aggregation suppression score [7]: 1.49
survival [9]: 4 (inactive)

CC(C)(C)CC(C)(C)c1ccc(O)c(Cc2ccc(Cl)cc2Cl)c1
inhibition [1]: 42%
score [2]: -0.61
rescue above control [3]: -2.34
cytochrome c release ratio [4]: 0.8
inhibition of aggregation [5]: 71.9%
glutamate uptake change [6]: -22.5%
aggregation suppression score [7]: 0.498

Cc1oncc1C(=O)Nc1ccc(C(F)(F)F)cc1
fluorescence slope change [10]: 12.9% (inactive)
inhibition [1]: -21.8%
score [2]: 0.42
rescue above control [3]: -2.16
cytochrome c release ratio [4]: 1.42
inhibition of aggregation [5]: 51%
glutamate uptake change [6]: 8.42%
aggregation suppression score [7]: 0.133
period change [8]: 0.35 h (inactive)
survival [9]: 6.08 (inactive)

Oc1c(Br)cc(Br)c2cccnc12
inhibition [1]: 46.3%
score [2]: -0.06
rescue above control [3]: 10.9
cytochrome c release ratio [4]: 2
inhibition of aggregation [5]: 80.3%
glutamate uptake change [6]: 4.76%
aggregation suppression score [7]: -0.0132

CSc1ccc2c(c1)C(N1CCN(C)CC1)Cc1ccccc1S2 (centres undefined)
inhibition [1]: 7.11%
score [2]: 0.84
rescue above control [3]: 0
cytochrome c release ratio [4]: 4.27
inhibition of aggregation [5]: 80.6%
glutamate uptake change [6]: 5.12%
aggregation suppression score [7]: 1.18
period change [8]: 0.085 h (inactive)
survival [9]: 1.5 (inactive)

CCCCC(CC)CN1CN(CC(CC)CCCC)CC(C)(N)C1 (centres undefined)
fluorescence slope change [10]: 61.9% (active)
inhibition [1]: 22.5%
score [2]: 0.11
rescue above control [3]: 0
cytochrome c release ratio [4]: 0.41
inhibition of aggregation [5]: 1.83%
glutamate uptake change [6]: 2.82%
aggregation suppression score [7]: 0.306
survival [9]: 6.83 (inactive)

CN1CCN2c3ccccc3Cc3ccccc3C2C1 (centres undefined)
fluorescence slope change [10]: 67.1% (active)
inhibition [1]: -9.95%
score [2]: 1.13
rescue above control [3]: 36.1
cytochrome c release ratio [4]: 0.7
inhibition of aggregation [5]: 60.7%
glutamate uptake change [6]: 12.1%
aggregation suppression score [7]: 1.3
period change [8]: 0.145 h (inactive)
survival [9]: 11.2 (inactive)

CC1CCC(NC(=O)N(CCCl)N=O)CC1 (centres undefined)
fluorescence slope change [10]: 10.9% (inactive)
inhibition [1]: 13.6%
score [2]: 0.02
rescue above control [3]: -12.6
cytochrome c release ratio [4]: 1.01
inhibition of aggregation [5]: 26.4%
glutamate uptake change [6]: -7.99%
aggregation suppression score [7]: 0.0109

Fc1ccc(C(c2ccc(F)cc2)N2CCN(C/C=C/c3ccccc3)CC2)cc1
fluorescence slope change [10]: 70.9% (active)
inhibition [1]: 11.9%
score [2]: 0.72
rescue above control [3]: 11.5
cytochrome c release ratio [4]: 1.24
inhibition of aggregation [5]: 27%
glutamate uptake change [6]: 9.47%
aggregation suppression score [7]: 1.1
period change [8]: -0.2 h (inactive)
survival [9]: 3.67 (inactive)

CCCC(C(=O)OCCN(CC)CC)(c1ccccc1)c1ccccc1
fluorescence slope change [10]: 180% (active)
inhibition [1]: -4.65%
score [2]: 1.32
rescue above control [3]: -2.09
cytochrome c release ratio [4]: 2.6
inhibition of aggregation [5]: 77%
glutamate uptake change [6]: 0.18%
aggregation suppression score [7]: 1.25
period change [8]: -0.035 h (inactive)
survival [9]: 3.58 (inactive)

CN(C)CCCN1c2ccccc2Sc2ccc(C(F)(F)F)cc21
inhibition [1]: 30.2%
score [2]: 1.13
rescue above control [3]: 19.8
cytochrome c release ratio [4]: 0.7
inhibition of aggregation [5]: 76%
glutamate uptake change [6]: 10.7%
aggregation suppression score [7]: 1.05
period change [8]: -0.13 h (inactive)
survival [9]: 5.42 (inactive)

Cc1nc2sccn2c(=O)c1CCN1CCC(=C(c2ccc(F)cc2)c2ccc(F)cc2)CC1
inhibition [1]: -6.39%
score [2]: 1.46
rescue above control [3]: 0
cytochrome c release ratio [4]: 0.36
inhibition of aggregation [5]: 7.32%
glutamate uptake change [6]: 29.6%
aggregation suppression score [7]: 1.39
period change [8]: 0.08 h (inactive)

CN1CCN(CCCN2c3ccccc3Sc3ccc(Cl)cc32)CC1
fluorescence slope change [10]: 65.3% (active)
inhibition [1]: 88.9%
score [2]: 1.36
rescue above control [3]: 0
cytochrome c release ratio [4]: 2.91
inhibition of aggregation [5]: 74.6%
glutamate uptake change [6]: 0%
aggregation suppression score [7]: 1.34
period change [8]: 0.055 h (inactive)
survival [9]: 1.75 (inactive)

CCCCCCOc1ccccc1C(N)=O
inhibition [1]: 0.61%
score [2]: 0.45
rescue above control [3]: -0.6
cytochrome c release ratio [4]: 1.11
inhibition of aggregation [5]: 67.5%
glutamate uptake change [6]: 0.56%
aggregation suppression score [7]: 0.156

COC(=O)Nc1nc2ccc(Sc3ccccc3)cc2[nH]1
fluorescence slope change [10]: 52.1% (active)
inhibition [1]: 20.4%
score [2]: 0.64
rescue above control [3]: -1.52
cytochrome c release ratio [4]: 0.87
inhibition of aggregation [5]: 6.35%
glutamate uptake change [6]: -41.7%
aggregation suppression score [7]: 0.129
survival [9]: 0.833 (inactive)

Cc1cc(N)c2ccccc2[n+]1CCCCCCCCCC[n+]1c(C)cc(N)c2ccccc21
fluorescence slope change [10]: 97.9% (active)
inhibition [1]: -13.3%
score [2]: 0.06
rescue above control [3]: -0.23
cytochrome c release ratio [4]: 6.78
inhibition of aggregation [5]: 43.1%
glutamate uptake change [6]: 12.9%
aggregation suppression score [7]: 0.0487
period change [8]: 0.12 h (inactive)
survival [9]: 0.167 (inactive)

O=C(OCC(O)CO)c1ccccc1Nc1ccnc2cc(Cl)ccc12 (centres undefined)
fluorescence slope change [10]: 88.6% (active)
inhibition [1]: 18.5%
score [2]: 1.22
rescue above control [3]: -8.14
cytochrome c release ratio [4]: 1.02
inhibition of aggregation [5]: 23.8%
glutamate uptake change [6]: 4.05%
aggregation suppression score [7]: 0.893
survival [9]: 17.9 (inactive)

CC(C)COCC(CN(Cc1ccccc1)c1ccccc1)N1CCCC1 (centres undefined)
fluorescence slope change [10]: 131% (active)
inhibition [1]: 7.56%
score [2]: 1.17
rescue above control [3]: 1.23
cytochrome c release ratio [4]: 0.32
inhibition of aggregation [5]: 23.6%
glutamate uptake change [6]: 12.6%
aggregation suppression score [7]: 1.08
period change [8]: 0.04 h (inactive)
survival [9]: 5.92 (inactive)

COc1ccc(CCN2CCC(Nc3nc4ccccc4n3Cc3ccc(F)cc3)CC2)cc1
fluorescence slope change [10]: 189% (active)
inhibition [1]: 17.9%
score [2]: 1.54
rescue above control [3]: 0
cytochrome c release ratio [4]: 0.61
inhibition of aggregation [5]: -3.03%
glutamate uptake change [6]: 31.2%
aggregation suppression score [7]: 1.26
survival [9]: 1.58 (inactive)

CN(Cc1cnc2nc(N)nc(N)c2n1)c1ccc(C(=O)N[C@@H](CCC(=O)O)C(=O)O)cc1
inhibition [1]: 25.6%
score [2]: 0.69
rescue above control [3]: -10.9
cytochrome c release ratio [4]: 1.08
inhibition of aggregation [5]: 74.6%
glutamate uptake change [6]: 10.9%
aggregation suppression score [7]: 0.131
inhibition [11]: -2% (inactive)
inhibition [12]: 1% (inactive)
growth inhibition [13]: 91% (active)
period change [8]: 0.835 h (inactive)
survival [9]: 39.6 (inactive)

CN1CCC[C@@H]1CCO[C@](C)(c1ccccc1)c1ccc(Cl)cc1
fluorescence slope change [10]: 188% (active)
inhibition [1]: 2.42%
score [2]: 1.25
rescue above control [3]: 0
cytochrome c release ratio [4]: 1.13
inhibition of aggregation [5]: 76.2%
glutamate uptake change [6]: 65.2%
aggregation suppression score [7]: 0.9
survival [9]: 6.33 (inactive)

CC1=CC(=O)c2ccccc2C1=O
fluorescence slope change [10]: 81.2% (active)
inhibition [1]: 56.7%
score [2]: -0.01
rescue above control [3]: -12.4
cytochrome c release ratio [4]: 1.17
inhibition of aggregation [5]: 53.5%
glutamate uptake change [6]: -13.7%
aggregation suppression score [7]: 0.00728
survival [9]: 2.42 (inactive)

C1CCC(C(CC2CCCCN2)C2CCCCC2)CC1 (centres undefined)
fluorescence slope change [10]: 352% (active)
inhibition [1]: 57.7%
score [2]: 0.35
rescue above control [3]: -18
cytochrome c release ratio [4]: 1.56
inhibition of aggregation [5]: 83.1%
glutamate uptake change [6]: -10.9%
aggregation suppression score [7]: 0.885
survival [9]: 6 (inactive)

CCOC(=O)C(C)(C)Oc1ccc(Cl)cc1
inhibition [1]: 24.9% and 18.3%
score [2]: 0.66 and 0.84
rescue above control [3]: -9.07 and 5.03
cytochrome c release ratio [4]: 0.65 and 0.84
inhibition of aggregation [5]: 70.5% and -5.88%
glutamate uptake change [6]: -11.1% and 6.19%
aggregation suppression score [7]: 0.624 and 0.92
period change [8]: -0.13 h (inactive)
survival [9]: 82.4 (inactive)

CCCCCCCC/C=C\CCCCCCCC(=O)NCc1ccc(O)c(OC)c1
growth inhibition [14]: 93% (active)
inhibition [11]: -7% (inactive)
inhibition [12]: -7% (inactive)
growth inhibition [13]: 96% (active)
